Source: PubChem BioAssay (EPA / NIEHS)
“And” between values parts separate entries of the source, which are not always exact repeats. Equal entries are not always repeated. Where a structure was tested more than once in an assay, its records may differ in their call. The source made the active and inactive calls. How the source made its calls: active means hit-call score of the fitted dose curve at least 0.9, where 1 is the maximum; inactive means score below 0.9.

Each compound was assayed on CYP2C9 (gene 1559) (assay: LTEA_HepaRG_CYP2C9: Life Technologies and Expression Analysis (LTEA) Assay for CYP2C9 using HepaRG (AID 2283484)). Settings: mRNA level, 48 h; actives raise or lower the signal.
Protocol: LTEA_HepaRG is a cell based, multiplexed-readout assay that uses HepaRG, a human liver cell line, with measurements taken at 48 hours after chemical dosing on a 96-well plate.LTEA_HepaRG_CYP2C9 is one of 102 assay component(s) measured in the LTEA HepaRG cell culture assay. It is a marker of NR mediated metabolism.Data from the assay component LTEA_HepaRG_CYP2C9 was analyzed into 1 endpoint. This assay endpoint, LTEA_HepaRG_CYP2C9, was analyzed with bidirectional fitting relative to DMSO as the negative control and baseline of activity. Using a type of inducible reporter, measures of mRNA induction for gain or loss-of-signal activity can be used to understand regulation of transcription factor activity. To generalize the intended target to other relatable targets, this assay endpoint is annotated to the cyp intended target family, where the subfamily is xenobiotic metabolism.
A total of 1060 chemcials from the ToxCast library were tested in eight-point concentration-response experiments. Cell culture and cytotoxicity assays were conducted at Thermo Fisher Scientific's Custom Services facility (Madison, WI). A single lot of human HepaRG cells (Thermo Fisher Scientific, Frederick, MD) was used for the cell culture experiments. 96-well format collagen type I coated plates of human HepaRG cells were prepared using established methods. Briefly, cryopreserved HepaRG cells were thawed, plated at a density of approximately 100,000 cells/well in HepaRG Thaw, Plate, and General Purpose media (HPRG770, Thermo Fisher Scientific), and incubated for 48 hours. 0.5% DMSO was selected as vehicle control to balance the requisite need of DMSO in HepaRG cultures to maintain differentiation (for example, baseline metabolism, proportions of hepatocytes vs. cholangiocytes), while enabling further hepatic receptor pathway activation (for example, PXR and CAR) in response to chemical exposure. 48 hours after plating, the culture medium was replaced with HepaRG Serum-Free Incudtion Media. Cells were exposed to each test chemical in duplicate and maintained in CO2 incubators for another 48 hours. Chemical plates were thawed to room temperature and 200x concentrations of treatment groups were prepared. 8-point conentration-reponse curves were made with the highest exposure at 100 uM, followed by half-log dilutions, all in 0.5% DMSO. Each test plate contained variouse controls, induction positive controls (1mM phenobarbital), cytotoxicity positive controls ([…] aflatoxin B1), vehicle controls (0.5% DMSO), and total lysis controls (0.5% DMSO). Cell morphology images were taken using an Essen IncuCyte FLR automated microscope, with six 96-well plates imaged in about 24 minutes. Images were captured and exported and JPEG files. Spent culture media was transfered to black-well plates for the LDH assay, and remaining media was sorted at -80 C for later use. Cells were treated with RLT buffer and frozen until shipped for gene expression analysis. Total RNA was isolated from the cell suspension in 75 uL of Buffer RLT (Qiagen, Germantown, MD 20874) by Quintiles/Expression Analysis (Durham, NC) using a custom isolation procedure. Total RNA from each plate well was transferred to a preamplification plate. Fluidigm's 96.96 Dynamic ArrayTM (Fluidigm, Amsterdam, the Netherlands) technology was used for gene expression analyses by quantitative reverse transcription polymerase chain reaction (qRT-PCR, performed by Quintiles/Expression Analysis, Durham, NC)89. Standard TaqManTM Assays (Applied Biosystems/ThermoFisher Scientific, Foster City, CA) were used to assess the expression of 93 genes selected based on their selectivity and sensitivity to important hepatic receptors known to be modulated by environmental chemicals; importance in human hepatocyte functionality; and hepatotoxicity. […]
In the case of CCOC(=O)C(C)Oc1ccc(Oc2cnc3cc(Cl)ccc3n2)cc1 (stereo not given), the outcome is reported as “inactive”. CC(C)(c1ccc(O)cc1)c1ccc(O)cc1 was tested, and the outcome was “inactive” and the AC50 was 9.92 µM (active). CCCCOC(=O)[C@@H](C)Oc1ccc(Oc2ccc(C(F)(F)F)cn2)cc1 was tested, and the outcome was “inactive”. O=C(c1ccccc1)C1CCCCC1 was tested, and the outcome was “inactive”. For Cc1nn(C)c(Oc2ccccc2)c1C=NOCc1ccc(C(=O)OC(C)(C)C)cc1, the AC50 was 20.1 µM (active). In the case of O=C(O)c1ccccc1, the outcome is reported as “inactive”. With C#C[C@]1(O)CC[C@H]2[C@@H]3CCC4=CC(=O)CC[C@@H]4[C@H]3CC[C@@]21CC the outcome was “inactive”. CN(C)C(=O)Nc1ccc(Cl)c(Cl)c1 was tested, and the outcome was “inactive”. With CCCN(CCC)c1c([N+](=O)[O-])cc(C(F)(F)F)c(N)c1[N+](=O)[O-] the outcome was “inactive”. OB(O)O was tested, and the outcome was “inactive”. For O=C(Nc1ccc([N+](=O)[O-])cc1Cl)c1cc(Cl)ccc1O, the AC50 was 3.21 µM (active). CCOC(=O)COc1cc(-n2ncc(C(F)(F)F)c(C)c2=O)c(F)cc1Cl was tested, and the outcome was “inactive”. In the case of CCCCOC(=O)C(C)Oc1ccc(Oc2ccc(C(F)(F)F)cn2)cc1 (stereo not given), the outcome is reported as “inactive”. For CC1(C)C(C=C(Cl)Cl)C1C(=O)OCc1cccc(Oc2ccccc2)c1 (stereo not given), the outcome was “inactive”. With CC(C)CCCCCCc1ccc(O)cc1 the outcome was “inactive”. Oc1ccc(C(c2ccc(O)cc2)C(Cl)(Cl)Cl)cc1 was tested, and the AC50 was 93.1 µM (active). CCOC(=O)C(C)Oc1ccc(Oc2nc3ccc(Cl)cc3o2)cc1 (stereo not given) was tested, and the AC50 was 19.6 µM (active). With CCCCCOC(=O)COc1cc(N2C(=O)C3=C(CCCC3)C2=O)c(F)cc1Cl the outcome was “inactive”. For COCCO, the outcome was “inactive”. For S=C(S)NCCNC(=S)S.[Mn+2].[S-]C([S-])=NCCN=C([S-])[S-].[Zn+2], the AC50 was 823 nM (active) and 816 nM (active) and 891 nM (active). With CSC(=O)c1cccc2nnsc12 the outcome was “inactive”. With CCSC(=O)N(CC(C)C)CC(C)C the outcome was “inactive”. For COC(=O)CSc1cc(N=c2sc(=O)n3n2CCCC3)c(F)cc1Cl, the outcome was “inactive”. In the case of C=CCOC(Cn1ccnc1)c1ccc(Cl)cc1Cl (stereo not given), the AC50 is reported as 33.1 µM (active). CCCN(CCC)C(=O)SCC was tested, and the outcome was “inactive”. With O=C(c1ccc(O)cc1O)c1ccc(O)cc1O the outcome was “inactive”. CC(C)(C)[C@@H](O)[C@@H](Cc1ccc(Cl)cc1)n1cncn1 was tested, and the outcome was “inactive”. With CCN(CC)C(=O)c1cccc(C)c1 the AC50 was 3.56 µM (active). In the case of CCCCC(CC)CN1C(=O)C2C3C=CC(C3)C2C1=O (stereo not given), the AC50 is reported as 82.6 µM (active). With CCOC(=O)c1ccc(O)cc1 the outcome was “inactive”. For N#CSCSc1nc2ccccc2s1, the AC50 was 75.3 µM (active). S=C([S-])NCCNC(=S)[S-].[Mn+2] was tested, and the AC50 was 2.23 µM (active). CCCCOCCOCCOCc1cc2c(cc1CCC)OCO2 was tested, and the AC50 was 3.39 µM (active). For O=C(O)C1(C(=O)Nc2ccc(Cl)cc2Cl)CC1, the AC50 was 71.9 µM (active). In the case of COc1c(Cl)ccc(Cl)c1C(=O)O, the outcome is reported as “inactive”. With CCCOC(=O)NCCCN(C)C the outcome was “inactive”. With CCCOC(=O)c1ccc(C(=O)OCCC)nc1 the outcome was “inactive”. In the case of C[C@]12CC[C@@H]3c4ccc(O)cc4C[C@@H](CCCCCCCCCS(=O)CCCC(F)(F)C(F)(F)F)[C@H]3[C@@H]1CC[C@@H]2O (stereo not given in full), the AC50 is reported as 28.7 µM (active). With CCCCC(CC)COC(=O)c1ccccc1C(=O)O (stereo not given) the outcome was “inactive”.
